The supplement of paper PMC10849652
The full data set covers some 7,900 targets. This sample favours those with a hit. About 0.6% of all pairs of compound and target were hits. Values without a mark were called inactive.

Experiments:
Assay in all cases: log2 fold change, soluble protein after heating vs DMSO (PISA); higher = thermal stabilisation; K562 cells, 10 uM, 30 min; active = over 0.2 and 3.5 SD of the protein, either way, in both replicates (recomputed)
[1] = compound: CC1=C(C=C(C=C1)NC(=O)C2=CC(=CC=C2)C(C)(C)C#N)NC3=CC4=C(C=C3)N=CN(C4=O)C
How it was run: (§1)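 K562 cells at 2×10^6 cells/mL were treated with 10 μM compound for 30 min. Aliquots were heated for 3 min across 48°C-58°C, pooled, and extracted in PBS with 0.5% NP-40 at 4°C; soluble protein was the supernatant after 21,000xg for 90 min. Soluble protein was quantified by TMTpro 16plex LC-MS/MS with channel sums equalised, and reported as log2 fold change in thermal stability against DMSO controls, with values from duplicates.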

[2] = compound: CC1=C(C=C(C=C1)NC(=O)C2=CC(=CC=C2)N(C)C)NC(=O)C3=CC=C(C=C3)O
How it was run: as §1

[3] = compound: CC1=CC=C(C=C1)SC2=C3C=C(SC3=CN=C2)C(=O)N
How it was run: as §1

[4] = compound: CC1=NC(=CC=C1)C2=C(N=C(N2)C(C)(C)C)C3=CC4=NC=CN=C4C=C3
How it was run: as §1

Nexturastat A = compound: CCCCN(Cc1ccc(C(=O)NO)cc1)C(=O)Nc1ccccc1 [Nexturastat A]
How it was run: as §1

vemurafenib = compound: CCCS(=O)(=O)Nc1ccc(F)c(C(=O)c2c[nH]c3ncc(-c4ccc(Cl)cc4)cc23)c1F [vemurafenib]
How it was run: as §1

[5] = compound: CCCS(=O)(=O)Nc1ccc(F)c(C(=O)c2c[nH]c3ncc(Cl)cc23)c1F
How it was run: as §1

[6] = compound: CCCc1cc(C)[nH]c(=O)c1CNC(=O)c1cc(-c2ccnc(N3CCN(C)CC3)c2)cc2c1cnn2C(C)C
How it was run: as §1

givinostat = compound: CCN(CC)Cc1ccc2cc(COC(=O)Nc3ccc(C(=O)NO)cc3)ccc2c1 [givinostat]
How it was run: as §1

barasertib = compound: CCN(CCCOc1ccc2c(Nc3cc(CC(=O)Nc4cccc(F)c4)[nH]n3)ncnc2c1)CCOP(=O)(O)O [barasertib]
How it was run: as §1

Sequence of UniProt Q9NQG6 (Q9NQG6 whole entry, looked up): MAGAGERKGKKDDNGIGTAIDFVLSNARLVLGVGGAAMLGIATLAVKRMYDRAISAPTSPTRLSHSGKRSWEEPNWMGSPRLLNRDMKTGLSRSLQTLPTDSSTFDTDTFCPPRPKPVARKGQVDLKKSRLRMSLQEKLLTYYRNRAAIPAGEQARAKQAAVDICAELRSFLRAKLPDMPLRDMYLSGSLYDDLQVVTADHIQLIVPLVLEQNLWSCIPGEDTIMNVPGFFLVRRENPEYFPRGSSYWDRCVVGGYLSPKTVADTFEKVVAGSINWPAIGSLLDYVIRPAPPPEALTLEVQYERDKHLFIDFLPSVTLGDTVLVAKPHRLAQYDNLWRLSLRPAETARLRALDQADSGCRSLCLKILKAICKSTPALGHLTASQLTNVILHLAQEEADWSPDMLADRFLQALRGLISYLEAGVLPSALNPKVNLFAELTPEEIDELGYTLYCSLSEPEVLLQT
Sequence of UniProt Q14974 (Q14974 whole entry, looked up): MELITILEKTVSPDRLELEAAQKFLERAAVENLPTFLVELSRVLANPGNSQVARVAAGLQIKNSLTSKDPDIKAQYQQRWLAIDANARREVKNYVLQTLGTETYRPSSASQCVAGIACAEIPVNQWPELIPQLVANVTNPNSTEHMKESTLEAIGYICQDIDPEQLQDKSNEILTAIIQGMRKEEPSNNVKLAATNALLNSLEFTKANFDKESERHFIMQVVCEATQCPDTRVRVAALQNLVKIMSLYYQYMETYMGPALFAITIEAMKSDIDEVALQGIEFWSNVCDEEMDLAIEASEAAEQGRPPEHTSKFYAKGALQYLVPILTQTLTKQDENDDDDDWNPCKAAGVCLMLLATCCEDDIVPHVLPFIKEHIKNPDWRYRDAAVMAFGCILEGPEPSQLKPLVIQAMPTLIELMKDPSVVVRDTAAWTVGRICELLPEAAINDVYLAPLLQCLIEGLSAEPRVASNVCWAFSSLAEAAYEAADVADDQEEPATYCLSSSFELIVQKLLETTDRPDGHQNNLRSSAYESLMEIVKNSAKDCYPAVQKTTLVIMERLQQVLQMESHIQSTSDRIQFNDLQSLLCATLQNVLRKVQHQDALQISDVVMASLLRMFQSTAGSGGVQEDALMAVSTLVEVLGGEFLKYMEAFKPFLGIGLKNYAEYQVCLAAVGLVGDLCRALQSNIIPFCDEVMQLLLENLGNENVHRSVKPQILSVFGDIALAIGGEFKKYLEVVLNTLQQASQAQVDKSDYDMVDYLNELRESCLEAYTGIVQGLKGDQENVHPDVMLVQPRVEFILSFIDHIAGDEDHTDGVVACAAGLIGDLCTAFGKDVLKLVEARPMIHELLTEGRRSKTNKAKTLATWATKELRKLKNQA
Sequence of UniProt Q96LU5 (Q96LU5 whole entry, looked up): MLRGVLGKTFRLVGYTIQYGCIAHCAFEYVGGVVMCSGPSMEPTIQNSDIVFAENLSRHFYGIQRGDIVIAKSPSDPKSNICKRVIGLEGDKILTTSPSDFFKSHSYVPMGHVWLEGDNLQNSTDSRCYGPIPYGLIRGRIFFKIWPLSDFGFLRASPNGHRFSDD
Sequence of UniProt Q8WWC4 (Q8WWC4 whole entry, looked up): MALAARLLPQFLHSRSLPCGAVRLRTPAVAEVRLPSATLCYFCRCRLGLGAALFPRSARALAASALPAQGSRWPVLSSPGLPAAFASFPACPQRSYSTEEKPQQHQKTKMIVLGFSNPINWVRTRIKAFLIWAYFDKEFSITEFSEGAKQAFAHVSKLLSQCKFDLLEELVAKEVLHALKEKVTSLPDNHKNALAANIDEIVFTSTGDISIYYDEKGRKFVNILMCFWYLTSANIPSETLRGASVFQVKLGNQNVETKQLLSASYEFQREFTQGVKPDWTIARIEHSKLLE
Sequence of UniProt Q7LBC6 (Q7LBC6 whole entry, looked up): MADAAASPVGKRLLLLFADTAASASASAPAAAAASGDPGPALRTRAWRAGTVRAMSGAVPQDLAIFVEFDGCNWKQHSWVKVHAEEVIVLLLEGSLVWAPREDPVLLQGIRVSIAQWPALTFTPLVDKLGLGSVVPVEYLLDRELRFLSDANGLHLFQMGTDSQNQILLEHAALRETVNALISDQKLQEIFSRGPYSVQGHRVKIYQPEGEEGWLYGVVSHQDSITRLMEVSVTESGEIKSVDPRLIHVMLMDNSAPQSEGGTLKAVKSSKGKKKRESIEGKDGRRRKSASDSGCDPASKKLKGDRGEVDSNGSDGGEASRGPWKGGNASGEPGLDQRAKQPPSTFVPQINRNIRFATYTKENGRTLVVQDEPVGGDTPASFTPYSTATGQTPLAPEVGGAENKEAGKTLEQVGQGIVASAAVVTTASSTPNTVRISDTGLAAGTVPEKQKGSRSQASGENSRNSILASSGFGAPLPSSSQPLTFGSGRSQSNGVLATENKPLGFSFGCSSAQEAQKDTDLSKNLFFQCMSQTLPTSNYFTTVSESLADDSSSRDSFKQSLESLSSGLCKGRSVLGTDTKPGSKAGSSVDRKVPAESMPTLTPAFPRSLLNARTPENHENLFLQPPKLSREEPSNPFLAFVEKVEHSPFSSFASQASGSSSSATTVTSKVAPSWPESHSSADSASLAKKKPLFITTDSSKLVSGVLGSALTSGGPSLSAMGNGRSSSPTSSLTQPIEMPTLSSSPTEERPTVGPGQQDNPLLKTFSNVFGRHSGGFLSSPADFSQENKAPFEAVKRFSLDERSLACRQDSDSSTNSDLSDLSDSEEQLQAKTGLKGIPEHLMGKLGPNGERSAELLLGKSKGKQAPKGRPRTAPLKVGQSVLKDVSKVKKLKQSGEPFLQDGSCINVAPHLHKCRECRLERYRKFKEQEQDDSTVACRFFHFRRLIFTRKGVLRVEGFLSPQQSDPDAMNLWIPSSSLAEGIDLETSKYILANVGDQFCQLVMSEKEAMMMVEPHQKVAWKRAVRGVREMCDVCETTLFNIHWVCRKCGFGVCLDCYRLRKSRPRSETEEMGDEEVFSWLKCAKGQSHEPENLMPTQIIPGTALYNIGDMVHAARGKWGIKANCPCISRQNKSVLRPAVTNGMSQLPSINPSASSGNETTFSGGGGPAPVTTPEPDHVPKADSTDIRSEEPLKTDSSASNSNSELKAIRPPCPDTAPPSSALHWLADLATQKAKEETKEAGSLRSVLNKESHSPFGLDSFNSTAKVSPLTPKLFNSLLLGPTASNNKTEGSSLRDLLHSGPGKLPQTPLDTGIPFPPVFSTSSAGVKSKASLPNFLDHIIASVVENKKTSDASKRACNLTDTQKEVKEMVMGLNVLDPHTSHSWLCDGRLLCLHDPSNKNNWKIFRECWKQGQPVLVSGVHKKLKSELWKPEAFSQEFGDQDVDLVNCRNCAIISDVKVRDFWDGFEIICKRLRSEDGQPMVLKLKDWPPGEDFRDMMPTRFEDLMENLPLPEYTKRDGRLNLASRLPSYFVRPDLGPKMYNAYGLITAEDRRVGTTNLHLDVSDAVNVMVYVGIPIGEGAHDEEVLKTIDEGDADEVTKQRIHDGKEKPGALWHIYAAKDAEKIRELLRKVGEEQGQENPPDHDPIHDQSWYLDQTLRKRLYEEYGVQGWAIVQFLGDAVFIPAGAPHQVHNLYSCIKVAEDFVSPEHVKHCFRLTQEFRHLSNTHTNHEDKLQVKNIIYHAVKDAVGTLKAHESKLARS
Sequence of UniProt Q07666 (Q07666 whole entry, looked up): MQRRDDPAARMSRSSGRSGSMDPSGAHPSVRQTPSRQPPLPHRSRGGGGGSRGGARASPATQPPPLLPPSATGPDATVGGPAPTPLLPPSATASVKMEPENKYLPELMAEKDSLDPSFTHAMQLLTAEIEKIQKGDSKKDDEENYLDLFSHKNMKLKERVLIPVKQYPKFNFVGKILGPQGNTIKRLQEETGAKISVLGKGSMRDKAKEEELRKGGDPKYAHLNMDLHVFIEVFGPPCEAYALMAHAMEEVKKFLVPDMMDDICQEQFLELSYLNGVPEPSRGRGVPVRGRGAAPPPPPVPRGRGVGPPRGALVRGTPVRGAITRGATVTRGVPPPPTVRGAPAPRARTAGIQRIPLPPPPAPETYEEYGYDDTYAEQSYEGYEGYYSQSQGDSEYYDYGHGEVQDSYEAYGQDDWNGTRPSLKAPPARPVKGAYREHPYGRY
Sequence of UniProt Q96P70 (Q96P70 whole entry, looked up): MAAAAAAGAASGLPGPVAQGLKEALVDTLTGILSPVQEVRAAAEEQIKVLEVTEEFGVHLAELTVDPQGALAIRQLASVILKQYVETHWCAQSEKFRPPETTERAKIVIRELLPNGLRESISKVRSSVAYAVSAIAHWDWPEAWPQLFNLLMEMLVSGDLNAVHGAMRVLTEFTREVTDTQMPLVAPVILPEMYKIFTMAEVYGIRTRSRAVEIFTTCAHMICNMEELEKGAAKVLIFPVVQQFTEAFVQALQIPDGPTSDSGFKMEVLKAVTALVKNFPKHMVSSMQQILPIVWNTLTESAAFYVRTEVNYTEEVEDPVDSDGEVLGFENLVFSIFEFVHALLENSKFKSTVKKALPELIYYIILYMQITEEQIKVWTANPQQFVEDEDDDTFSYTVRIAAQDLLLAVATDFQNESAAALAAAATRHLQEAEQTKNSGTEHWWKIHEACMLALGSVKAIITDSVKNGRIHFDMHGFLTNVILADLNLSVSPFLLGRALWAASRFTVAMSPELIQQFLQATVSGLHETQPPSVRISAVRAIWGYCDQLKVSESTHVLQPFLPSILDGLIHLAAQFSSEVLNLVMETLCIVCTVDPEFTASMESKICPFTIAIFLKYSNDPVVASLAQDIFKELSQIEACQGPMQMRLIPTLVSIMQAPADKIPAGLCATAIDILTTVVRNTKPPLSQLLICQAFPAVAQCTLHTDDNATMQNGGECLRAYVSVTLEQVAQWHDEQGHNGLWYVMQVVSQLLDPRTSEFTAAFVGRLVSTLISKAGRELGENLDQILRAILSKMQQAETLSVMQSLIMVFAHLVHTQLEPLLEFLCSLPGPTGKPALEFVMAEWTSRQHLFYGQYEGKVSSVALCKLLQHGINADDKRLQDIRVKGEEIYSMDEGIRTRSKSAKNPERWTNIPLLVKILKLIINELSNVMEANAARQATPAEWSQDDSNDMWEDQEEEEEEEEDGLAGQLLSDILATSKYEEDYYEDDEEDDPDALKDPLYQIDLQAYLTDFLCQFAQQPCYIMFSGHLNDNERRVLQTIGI

| Target | log2 fold change [1] | log2 fold change [2] | log2 fold change [3] | log2 fold change [4] | log2 fold change (Nexturastat A) | log2 fold change (vemurafenib) | log2 fold change [5] | log2 fold change [6] | log2 fold change (givinostat) | log2 fold change (barasertib) |
| --- | --- | --- | --- | --- | --- | --- | --- | --- | --- | --- |
| MAP2K3 isoform 3 (UniProt P46734) | -0.071 | -0.074 | -0.051 | -0.08 | 0.103 | -0.031 | -0.008 | 0.021 | 0.002 | 0.042 |
| MAP3K4 isoform 2 (UniProt Q9Y6R4) | -0.012 | 0.026 | -0.018 | -0.003 | 0.008 | -0.033 | -0.001 | -0.012 | -0.015 | 0.02 |
| KIF3B (UniProt O15066) | -0.082 | 0.05 | -0.022 | -0.042 | 0.097 | 0.018 | 0.017 | -0.019 | 0.067 | -0.062 |
| IPO9 (UniProt Q96P70) | 0.029 | 0.033 | 0 | -0.001 | -0.075 | 0.079 | 0.075 | -0.022 | -0.018 | 0.025 |
| MCCC2 (UniProt Q9HCC0) | 0.048 | -0.028 | 0.026 | 0.04 | -0.04 | 0.011 | 0.013 | -0.028 | -0.049 | -0.02 |
| ME2 (UniProt P23368) | -0.01 | -0.057 | -0.044 | -0.017 | 0.015 | 0.011 | 0.002 | 0.022 | 0.027 | 0.018 |
| KIF2C (UniProt Q99661) | 0.012 | -0.038 | 0.057 | 0.067 | 0.02 | 0.087 | 0.053 | 0.03 | 0.016 | 0.053 |
| IGF2R (UniProt P11717) | -0.039 | -0.016 | 0.037 | -0.004 | 0.014 | -0.022 | -0.007 | -0.036 | -0.018 | 0.002 |
| IWS1 (UniProt Q96ST2) | -0.083 | 0.007 | -0.015 | -0.02 | 0.029 | 0.046 | -0.003 | -0.017 | 0.051 | 0.002 |
| KDM5D isoform 3 (UniProt Q9BY66) | -0.132 | -0.144 | 0.036 | 0.039 | -0.08 | 0.003 | 0.128 | -0.004 | 0.014 | 0.108 |
| LARP4 isoform 4 (UniProt Q71RC2) | 0.066 | 0.005 | -0.041 | -0.002 | 0.251 | -0.017 | 0.018 | 0.054 | 0.04 | -0.053 |
| IMMT isoform 4 (UniProt Q16891) | 0.009 | 0.012 | 0.032 | 0.032 | -0.027 | -0.007 | 0.002 | -0.045 | -0.022 | 0.001 |
| LIAS (UniProt O43766) | -0.044 | 0.119 | -0.128 | -0.002 | -0.057 | -0.013 | -0.13 | -0.01 | -0.06 | -0.001 |
| KPNA1 (UniProt P52294) | -0.034 | -0.056 | -0.021 | -0.041 | 0.084 | 0.035 | 0.026 | 0.034 | 0.086 | 0.012 |
| METAP1D (UniProt Q6UB28) | -0.022 | 0.009 | 0.047 | -0.09 | -0.087 | -0.032 | -0.053 | 0.056 | -0.054 | -0.074 |
| KIF3A (UniProt Q9Y496) | -0.041 | -0.013 | -0.076 | 0 | 0.029 | -0.002 | 0.062 | 0.045 | 0.074 | -0.041 |
| MGST1 (UniProt P10620) | 0.062 | 0.044 | -0.017 | 0.017 | -0.07 | 0.067 | -0.007 | -0.093 | -0.027 | -0.035 |
| MAPK9 (UniProt P45984) | 0 | -0.011 | -0.078 | 0.044 | -0.057 | -0.005 | -0.07 | 0.034 | 0.038 | -0.022 |
| IPO7 (UniProt O95373) | 0.004 | -0.007 | 0.035 | 0.035 | 0.009 | 0.025 | 0.081 | -0.007 | 0.009 | 0.047 |
| MIEF1 (UniProt Q9NQG6) | 0.054 | 0.009 | 0.023 | 0.13 | -0.067 | -0.02 | 0.019 | 0.008 | -0.044 | 0.015 |
| MAIP1 (UniProt Q8WWC4) | -0.022 | -0.005 | 0.083 | 0.088 | -0.033 | 0.034 | 0.057 | -0.034 | 0.001 | -0.002 |
| MCL1 (UniProt Q07820) | -0.022 | -0.047 | 0.048 | 0.048 | 0.08 | -0.057 | -0.164 | 0.084 | 0.075 | -0.027 |
| MIEF1 (UniProt L0R8F8) | -0.007 | 0.003 | 0.019 | -0.026 | 0.092 | 0.079 | 0.102 | -0.001 | 0.006 | 0.003 |
| KPNB1 (UniProt Q14974) | 0.049 | -0.041 | 0 | -0.015 | 0.119 | 0.07 | 0.076 | 0.052 | 0.085 | 0.02 |
| IMMP1L (UniProt Q96LU5) | 0.003 | 0.067 | 0.008 | -0.029 | -0.085 | -0.055 | -0.031 | 0.273 | -0.048 | -0.024 |
| KHDRBS1 (UniProt Q07666) | 0.086 | -0.006 | -0.082 | 0.111 | 0.077 | 0.075 | -0.068 | 0.034 | 0.005 | -0.106 |
| LSS (UniProt P48449) | -0.032 | -0.122 | -0.071 | 0.054 | 0.012 | 0.03 | 0.073 | 0 | 0.766 (active) | 0.382 |
| MEAK7 (UniProt Q6P9B6) | 0.081 | 0.053 | -0.005 | 0.015 | -0.006 | 0.012 | 0.067 | -0.055 | 0.085 | 0.025 |
| KDM3B (UniProt Q7LBC6) | 0.024 | -0.041 | -0.032 | 0.037 | -0.045 | 0.049 | 0.031 | 0.041 | -0.001 | 0.082 |
